{"source": "ChEMBL document CHEMBL3988442", "about": "“University of Dundee, Small-Polar-MMV Screening Library” (2021)", "note": "Out of some 48,000 compounds screened, about 13,000 (27%) showed an effect of 50% or more. This is one part of the list."}
{"system": "Wolbachia pipientis", "test": "Anti-Wolbachia Cell-Based Screen", "type": "functional", "set-up": "scale not given: in the data most compounds retested in dose-response had high values", "conditions": "5 µM", "units": {"Percent Effect": "%"}}
{"smiles": "NCc1ccc(N2CCN(c3ncccn3)CC2)c(F)c1", "Percent Effect": 3.698}
{"smiles": "CN(Cc1ccccn1)c1nccc(N2CCN[C@H]3CS(=O)(=O)C[C@H]32)n1", "Percent Effect": -6.376}
{"smiles": "CNS(=O)(=O)CC(=O)N1CC2(CCCC2)c2c(F)cccc21", "Percent Effect": -10.56}
{"smiles": "CC(C)OCc1ncn2c1CN(Cc1ccoc1)CCC2.O=C(O)C(F)(F)F", "Percent Effect": -8.556}
{"smiles": "c1cnn(CCN2CCOC(Cn3cncn3)C2)c1", "note": "(stereo unspecified)", "Percent Effect": -9.191}
{"smiles": "Cc1ccc2c(n1)N(CCN(C)C)CCN(Cc1c(C)noc1C)C2.O=C(O)C(F)(F)F.O=C(O)C(F)(F)F.O=C(O)C(F)(F)F", "Percent Effect": 11.23}
{"smiles": "Cc1cccc(CS(=O)(=O)NCC(O)Cc2ccccc2)c1", "note": "(stereo unspecified)", "Percent Effect": 2.043}
{"smiles": "COCCN(CC1CCCN(C2Cc3ccccc3C2)C1)C(=O)COC", "note": "(stereo unspecified)", "Percent Effect": -1.224}
{"smiles": "CC(C)N1CCC2(CC1)CC(NS(C)(=O)=O)c1ccccc1O2.O=C(O)C(F)(F)F", "note": "(stereo unspecified)", "Percent Effect": 107.1}
{"smiles": "Cc1cnnn1Cc1nnn2c1CN(Cc1cccs1)CCC2.O=C(O)C(F)(F)F", "Percent Effect": -1.131}
{"smiles": "CCn1cnnc1CNC(=O)c1ccc(Cl)cc1F", "Percent Effect": 9.197}
{"smiles": "CCCn1nccc1C(=O)N1CCN(C2CCc3ccccc3C2)CC1", "note": "(stereo unspecified)", "Percent Effect": -8.816}
{"smiles": "COCc1noc(CCNC(=O)c2cc(C)c(C)[nH]c2=O)n1", "Percent Effect": 20.99}
{"smiles": "COc1ccc(CN(C)Cc2nc3c(cnn3C)c(=O)[nH]2)cc1OC", "Percent Effect": 10.06}
{"smiles": "Cc1sc2nc(SC(C)c3nc(C(C)(C)C)no3)nc(N)c2c1C", "note": "(stereo unspecified)", "Percent Effect": 10.97}
{"smiles": "Cc1nc(Cn2c3c(ccc2=O)CC(NC(N)=O)CC3)cs1", "note": "(stereo unspecified)", "Percent Effect": 99.56}
{"smiles": "CC(C)(C)OC(=O)N1CCC(NCc2cnn(C(C)(C)C)c2)CC1", "Percent Effect": -19.8}
{"smiles": "CC(=O)N1CCN(Cc2ccc(C(F)(F)F)cc2F)CC(O)C1", "note": "(stereo unspecified)", "Percent Effect": -3.674}
{"smiles": "CCOc1cc(C(=O)N2CCCC(c3noc(CC)n3)C2)ccn1", "note": "(stereo unspecified)", "Percent Effect": 112.4}
{"smiles": "CCN(CC)S(=O)(=O)N1CCCC(c2ccc(C(=O)O)cc2)C1", "note": "(stereo unspecified)", "Percent Effect": -2.613}
{"smiles": "COCCNS(=O)(=O)c1ccc2c(c1)CCN(C(=O)c1cncn1C)C2", "Percent Effect": -12.86}
{"smiles": "O=C(O)C(F)(F)F.O=C(c1ccncc1)N1CCOC2(COCCN(c3cncnc3)C2)C1", "note": "(stereo unspecified)", "Percent Effect": -8.943}
{"smiles": "Cc1nc(CCNC(=O)c2cc(C(C)C)nn2C)sc1C", "Percent Effect": 143.4}
{"smiles": "Cn1ncc2c1C(COCC1CC1)CN(Cc1ccsc1)C2", "note": "(stereo unspecified)", "Percent Effect": 99.94}
{"smiles": "COCCN(Cc1cnn(C)c1)C(=O)C1COc2c(cccc2OC)C1", "note": "(stereo unspecified)", "Percent Effect": -6.746}
{"smiles": "CCN(C)S(=O)(=O)N(Cc1cscn1)c1ccccc1", "Percent Effect": -21.13}
{"smiles": "CC(C)NC(=O)Nc1ccc(-c2nc3c([nH]2)CCNC3)cc1", "Percent Effect": 8.53}
{"smiles": "COC(=O)c1cccc(S(=O)(=O)NC(=O)COC2CCCCC2)c1", "Percent Effect": 108.7}
{"smiles": "CC(=O)Nc1cccc([C@H]2C[C@@H](NC(C)=O)CCO2)c1", "Percent Effect": 88.4}
{"smiles": "COc1ccccc1CNCc1nn(-c2ccccc2)c2c1CCC2", "Percent Effect": -29.63}
{"smiles": "Cc1noc(C(C)C)c1C(=O)NCCCN1CCCCCC1=O", "Percent Effect": 122}
